Results from PubChem BioAssay (Tox21).
Records with an inconclusive call do not appear. Where a call stands in place of a potency, no number is given. Calls of active or inactive are those of the source. Calls follow the shape of the dose curve; as a rule, active = well fitted activation curve with a large enough effect in the repeat runs; inconclusive = weak or mixed curves; inactive = flat fitted curve, though single readings scatter.

test: A CellTox Green Cytotoxicity Assay to monitor cytotoxicity in HepG2 cells - 24 hour (AID 1224878); details: CellTox Green fluorescence; series mostly up to 76.8 µM; also: nearly all actives have a fitted effect of over 45% in size
Source text: National Center for Advancing Translational Sciences [NCATS]
NIH Chemical Genomics Center [NCGC]
U.S. Environmental Protection Agency [EPA]
National Institutes of Environmental Health Sciences [NIEHS]
National Toxicology Program [NTP]
Cell-based models are critical for drug discovery. Determining the natural cytotoxic effects resulting from test compounds is an essential research activity. A CellTox Green Cytotoxicity Assay to monitor cytotoxicity in real time of continues cell culture during 40 hours of the compound treatment was used to screen Tox21 10K library compounds in HepG2 cells. CellTox Green Cytotoxicity Assay is a nonlytic, homogeneous, biofluorescent method to measure cytotoxicity in cell culture after experimental manipulation. The assay system uses a proprietary asymmetric cyanine dye that is excluded from viable cells but preferentially stains the dead cell's DNA. […] Viable cells produce no appreciable increases in fluorescence. Therefore, the fluorescence signal produced by the binding interaction with dead cell DNA is proportional to cytotoxicity.
The mixture of HepG2 cell suspension and reagents were dispensed at 600cells/6 ul/well in 1536-well tissue culture treated black solid bottom plates using a Multidrop dispenser. After the assay plates were incubated at a 37 C/5% CO2 incubator for 5 hours, 23 nL of compounds dissolved in DMSO, positive and negative controls was transferred to the assay plate by a pintool work station. The plates were incubated at 37 C for 40 hours. The fluorescence intensity were measured at 0h, 8h, 16h, 24h, 32h and 40h time points using ViewLux plate reader during compound treatment.
Potency is read from the fitted curve at half-maximal effect.

Structure (SMILES)	Potency
CC(=O)OCCC(C)CC(C)(C)C (stereo not given)	inactive
CCCOC(=O)c1c(Cl)c(Cl)c(Cl)c(Cl)c1C(=O)OCCC	inactive
Cc1ccccc1S(N)(=O)=O	inactive
CO[C@@H]1[C@@H](OC)[C@H](C)[C@@](O)(CC(=O)O)O[C@H]1[C@H](C)[C@H]1O[C@@]2(CC[C@@](C)([C@H]3CC[C@@](C)([C@@H]4O[C@@H]([C@H]5O[C@](C)(O)[C@H](C)C[C@@H]5C)C[C@@H]4OC4C[C@H](OC)[C@@H](OC)[C@H](C)O4)O3)O2)C[C@H](O)[C@H]1C (stereo not given in full)	12 µM (active)
CCOC(=O)Oc1ccc(CCNC(=O)[C@H](CCSC)NC(C)=O)cc1OC(=O)OCC	inactive
CC1CCCO1 (stereo not given)	inactive
CCSC(=O)N(CC)CC	inactive
CCOC(=O)N1CCC(Nc2ccc(Cl)cc2N)CC1	inactive
Cc1cc([N+](=O)[O-])ccc1N	inactive
COc1cc(NCc2ccc3nc(N)nc(N)c3c2C)cc(OC)c1OC	inactive
CCCCCCCC/C=C\CCCCCCCC(=O)OCCO	inactive
Nc1ccn([C@H]2CS[C@@H](CO)O2)c(=O)n1	inactive
CC(=O)N[C@@H](Cc1ccc(O)cc1)C(=O)O	inactive
C1CCCCC1	inactive
Nc1ccc(N=Nc2ccc(N)cc2)cc1	inactive
C=C(C)c1ccccc1	inactive
CC1=C2[C@@H]([C@H](C)CC[C@H]2/C=C(\C)C(=O)O)[C@H](O)C1	inactive
O=C(O)CN1C(=O)c2cccc3cccc(c23)C1=O	inactive
O=C(O)/C=C/c1ccc(O)c(O)c1	inactive
CCCCCCCCCCCSCC(=O)O	inactive

Structure (SMILES)	Potency
O=NN(CCCl)C(=O)NCCCl	4.77 µM (active)
O=C1c2ccccc2C(=O)c2c(O)ccc(O)c21	24.5 µM (active)
O=C(c1ccccc1)C1CCC1	38.9 µM (active)
CN=C(N)NC(=O)Nc1c(C)cccc1C	inactive
CC(=O)C(=O)CC(C)C	inactive
O=c1[nH][nH]c(=O)c2cc([N+](=O)[O-])ccc12	inactive
C=Cc1ccc(OC(C)=O)cc1	inactive
O=S(=O)(O)CO	inactive
O=C1NC(=O)c2cccc3cccc1c23	inactive
CC(=O)OCC(C)C	inactive
FC(F)(F)C(F)(F)C(F)(F)C(F)(F)CCI	inactive
COC1CCC=CO1 (stereo not given)	inactive
CC(C)(O)CCc1ccccc1	inactive
Oc1cccc2[nH]ccc12	inactive
C[C@@H]1[C@H](O)[C@@H](C)/C=C/C=C\C=C\C=C\C=C\C=C\C=C\[C@H](O[C@@H]2O[C@H](C)[C@@H](O)[C@H](N)[C@@H]2O)C[C@@H]2O[C@](O)(C[C@@H](O)C[C@@H](O)[C@H](O)CC[C@@H](O)C[C@@H](O)CC(=O)O[C@H]1C)C[C@H](O)[C@H]2C(=O)O (stereo in doubt)	inactive
O=[N+]([O-])c1ccc2ncccc2c1	inactive
CCCC(=O)OC(=O)CCC	inactive
Cc1cn([C@H]2C[C@H](F)[C@@H](CO)O2)c(=O)[nH]c1=O	inactive
CC[C@H]1OC(=O)[C@H](C)[C@@H](O[C@H]2C[C@@](C)(OC)[C@@H](O)[C@H](C)O2)[C@H](C)[C@@H](O[C@@H]2O[C@H](C)C[C@H](N(C)C)[C@H]2O)[C@](C)(O)C[C@@H](C)CN(C)[C@H](C)[C@@H](O)[C@]1(C)O	inactive
CCCCCC	inactive
